Experimental data as given in PubChem BioAssay (NCATS).
Inconclusive results are not listed. Where a call stands in place of a potency, no number is given. Active and inactive are the calls of the source. The call rests on the fitted dose curve; in most records, active means well fitted curve in the direction sought with a large enough effect; inconclusive means small, poorly fitted or top-dose-only effect, or another doubt; inactive means no such curve, though single readings can be large; an effect the other way counts as inactive or inconclusive.
Potency means the concentration at half of the fitted maximal effect.

Experiment: Cell Proliferation Assay against the TMD8 Cell Line (Caspase readout at 16 hrs) (AID 651712)
Conditions: TMD8 lymphoma cells, caspase activation luminescence; series mostly up to 46.1 µM
In short: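 Apoptotic response of TMD8 cells was judged from caspase 3/7 activation following a 16 hour compound incubation at 37 °C. Luminescent signal was converted to percent activity, with DMSO set as 0% and 9.2 uM final bortezomib as 100%.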
With `CC(C)n1c(C=C[C@H](O)C[C@H](O)CC(=O)O)c(-c2ccc(F)cc2)c2ccccc21` the Potency was “inactive”.
In the case of `CCC=CC[C@H]1C(=O)CC[C@@H]1CC(=O)OC`, the Potency is reported as “inactive”.
With `Cn1cc(-c2ccc3nnc(Sc4ccc5ncccc5c4)n3n2)cn1` the Potency was “inactive”.
With `CCC(=O)N1CCN(c2ccc(-n3c(=O)ccc4cnc5ccc(-c6cnc7ccccc7c6)cc5c43)cc2C(F)(F)F)CC1` the Potency was 18.7 µM (active).
In the case of `O=C(O)c1ccc(O)c2ncc(N3CCOCC3)cc12`, the Potency is reported as “inactive”.
For `CC(O)=C(C#N)C(=O)Nc1ccc(C(F)(F)F)cc1`, the Potency was “inactive”.
With `NC(=O)c1ccc(N(C(N)=O)c2c(F)cccc2F)nc1-c1ccc(F)cc1F` the Potency was “inactive”.
For `COc1cc2c(cc1OC)CC(=O)N(CCCN(C)C[C@H]1Cc3cc(OC)c(OC)cc31)CC2`, the Potency was “inactive”.
In the case of `COc1nc(C)cnc1NS(=O)(=O)c1cccnc1-c1ccc(-c2nnco2)cc1`, the Potency is reported as “inactive”.
For `CCCCOCCOc1nc(-c2ccc(C(=O)O)c(F)c2)sc1C`, the Potency was “inactive”.
In the case of `Cc1ccc(NC(=O)c2ccc(CN3CCN(C)CC3)cc2)cc1Nc1nc(-c2cccnc2)cs1`, the Potency is reported as “inactive”.
With `CN1C(=O)C(Cc2c[nH]c3ccccc23)NC1=S` (stereo not given) the Potency was “inactive”.
With `O=C(Nc1cccc(Cl)c1)Nc1ncc(CCNc2ncnc3ccsc23)s1` the Potency was “inactive”.
For `CCCCn1c(=O)n(Cc2ccccc2F)c(=O)c2[nH]c(Cc3ccc(NC(C)=O)cc3)nc21`, the Potency was “inactive”.
With `CNC(=O)c1cc(Oc2ccc(NC(=O)Nc3ccc(Cl)c(C(F)(F)F)c3)c(F)c2)ccn1` the Potency was “inactive”.
With `OCCn1cc(-c2ccc3c(c2)CCC3=NO)c(-c2ccncc2)n1` the Potency was “inactive”.

Experiment: Cell Proliferation Assay against the TMD8 Cell Line (Caspase readout at 8 hrs) (AID 651713)
Conditions: TMD8 lymphoma cells, caspase activation luminescence; series mostly up to 46.1 µM
In short: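 TMD8 cells in RPMI plus 5% FBS were treated with compound for 8 h at 37C. Caspase 3/7 activation was read by Caspase-Glo luminescence. Percent activity was scaled from DMSO (0%) to 9.2 uM bortezomib final (100%).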
For `CC(C)n1c(C=C[C@H](O)C[C@H](O)CC(=O)O)c(-c2ccc(F)cc2)c2ccccc21`, the Potency was “inactive”.
For `CCC=CC[C@H]1C(=O)CC[C@@H]1CC(=O)OC`, the Potency was “inactive”.
For `CN(C)CCN(C)C(=O)c1ccc(NC(=O)Nc2ccc(-c3nc(N4CCOCC4)c4ccn(CC(F)(F)F)c4n3)cc2)cc1`, the Potency was 29.6 µM (active).
For `Cn1cc(-c2ccc3nnc(Sc4ccc5ncccc5c4)n3n2)cn1`, the Potency was “inactive”.
With `O=C1C(CCC(O)c2ccc(F)cc2)C(c2ccc(O)cc2)N1c1ccc(F)cc1` (stereo not given) the Potency was “inactive”.
With `CCC(=O)N1CCN(c2ccc(-n3c(=O)ccc4cnc5ccc(-c6cnc7ccccc7c6)cc5c43)cc2C(F)(F)F)CC1` the Potency was “inactive”.
For `CC(C)C[C@@H](C(=O)N[C@H](C(=O)OC1CCCC1)c1ccccc1)[C@H](O)C(=O)NO`, the Potency was “inactive”.
For `CCCCCCCCCCCCCC(=O)N[C@H](CO)[C@H](O)c1ccc([N+](=O)[O-])cc1`, the Potency was “inactive”.
With `O=C(O)c1ccc(O)c2ncc(N3CCOCC3)cc12` the Potency was “inactive”.
For `CC(O)=C(C#N)C(=O)Nc1ccc(C(F)(F)F)cc1`, the Potency was “inactive”.
With `NC(=O)c1ccc(N(C(N)=O)c2c(F)cccc2F)nc1-c1ccc(F)cc1F` the Potency was “inactive”.
In the case of `COc1cc2c(cc1OC)CC(=O)N(CCCN(C)C[C@H]1Cc3cc(OC)c(OC)cc31)CC2`, the Potency is reported as “inactive”.
In the case of `COc1nc(C)cnc1NS(=O)(=O)c1cccnc1-c1ccc(-c2nnco2)cc1`, the Potency is reported as “inactive”.
In the case of `CCCCOCCOc1nc(-c2ccc(C(=O)O)c(F)c2)sc1C`, the Potency is reported as “inactive”.
In the case of `Cc1ccc(NC(=O)c2ccc(CN3CCN(C)CC3)cc2)cc1Nc1nc(-c2cccnc2)cs1`, the Potency is reported as 23.5 µM (active).
In the case of `COc1c(C)cnc(Cn2cnc3c(Cl)nc(N)nc32)c1C`, the Potency is reported as “inactive”.
For `Cc1nn(Cc2ccccc2Cl)c(C)c1CN(C)CC(O)COc1ccc(Cl)cc1` (stereo not given), the Potency was “inactive”.
For `CN1C(=O)C(Cc2c[nH]c3ccccc23)NC1=S` (stereo not given), the Potency was “inactive”.
In the case of `O=C(Nc1cccc(Cl)c1)Nc1ncc(CCNc2ncnc3ccsc23)s1`, the Potency is reported as “inactive”.
For `CCCCn1c(=O)n(Cc2ccccc2F)c(=O)c2[nH]c(Cc3ccc(NC(C)=O)cc3)nc21`, the Potency was “inactive”.
With `COC(=O)Nc1ccc(-c2nc(N3CCOCC3)c3cnn(C4CCN(C(=O)OC)CC4)c3n2)cc1` the Potency was “inactive”.
In the case of `Cc1cccc(Nc2nc(N[C@@H]3CCCC[C@H]3N)ncc2C(N)=O)c1`, the Potency is reported as “inactive”.
For `CNC(=O)c1cc(Oc2ccc(NC(=O)Nc3ccc(Cl)c(C(F)(F)F)c3)c(F)c2)ccn1`, the Potency was “inactive”.
In the case of `OCCn1cc(-c2ccc3c(c2)CCC3=NO)c(-c2ccncc2)n1`, the Potency is reported as “inactive”.
